Source: PubChem BioAssay (NCI)
Compounds without any hit were thinned out: in the full panel of roughly 79,000, 15% have a hit. The source made the active and inactive calls. Rule as the data show it: active = growth inhibition above about 70%; inactive = the rest.

Key:
[1] = NCI Yeast Anticancer Drug Screen. Data for the mec2-1 strain (AID 157); conditions: S. cerevisiae mec2-1 strain, stronger effect = higher value
Outline: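 Strain: mec2-1 (DNA repair/cell cycle alteration). Compound exposure, then growth measured; inhibition expressed relative to vehicle.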

[2] = NCI Yeast Anticancer Drug Screen. Data for the rad14 strain (AID 159);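 also: 0% = growth of vehicle-treated control cultures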; conditions: S. cerevisiae rad14 strain growth inhibition, stronger effect = higher value
Outline: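 Readout: yeast growth inhibition, referenced to vehicle-only cultures. Strain bears a defined alteration in DNA damage repair.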

[3] = NCI Yeast Anticancer Drug Screen. Data for the sgs1 mgt1 strain (AID 161);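 also: 0% = growth of cultures given vehicle only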; conditions: S. cerevisiae sgs1 mgt1 strain, stronger effect = higher value
Outline: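 Genetically altered yeast, compound exposure, growth inhibition relative to vehicle.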

[4] = NCI Yeast Anticancer Drug Screen. Data for the cln2 rad14 strain (AID 165);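 also: 0% = growth equal to vehicle treated cultures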; conditions: S. cerevisiae cln2 rad14 strain, stronger effect = higher value
Outline: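 Compounds are applied to the cln2 rad14 yeast strain, and growth is then compared with that of vehicle-treated cultures to give inhibition.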

[5] = NCI Yeast Anticancer Drug Screen. Data for the bub3 strain (AID 167); conditions: S. cerevisiae bub3 mutant strain, stronger effect = higher value
Outline: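 Part of a panel of yeast mutants defective in DNA damage repair or cell cycle regulation. Each strain is grown with compound, and inhibition is calculated relative to solvent-treated cultures.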

[6] = NCI Yeast Anticancer Drug Screen. Data for the wt2 strain (AID 169);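 also: 0% = growth of vehicle-treated yeast cultures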; conditions: S. cerevisiae wt2 strain growth inhibition, stronger effect = higher value
Outline: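 This strain belongs to a panel of yeast strains with defined genetic alterations in DNA damage repair or cell cycle control. Compounds are applied, and growth inhibition is measured against vehicle-treated cultures.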

[7] = NCI Yeast Anticancer Drug Screen. Data for the mlh1 strain (AID 171);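 also: 0% = growth of vehicle-treated control cultures of the same strain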; conditions: S. cerevisiae mlh1 strain growth inhibition, stronger effect = higher value
Outline: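 Growth of the mutant yeast strain after compound exposure, expressed as inhibition relative to vehicle-only controls.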

[8] = NCI Yeast Anticancer Drug Screen. Data for the mlh1 rad18 strain (AID 175); conditions: S. cerevisiae mlh1 rad18 strain growth inhibition, stronger effect = higher value
Outline: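 Read-out is yeast growth inhibition, calculated against vehicle-only controls. The compound was applied to a strain engineered with DNA damage repair alterations.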

[9] = NCI Yeast Anticancer Drug Screen. Data for the rad18 strain (AID 177); conditions: S. cerevisiae rad18 mutant growth inhibition, stronger effect = higher value
Outline: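 Growth of the mutant yeast strain after compound exposure, normalised to vehicle-only cultures.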

[10] = NCI Yeast Anticancer Drug Screen. Data for the rad52 strain (AID 147);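 also: 0% = growth of vehicle-treated control cultures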; conditions: S. cerevisiae rad52 mutant growth inhibition, stronger effect = higher value
Outline: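 Compounds are applied to a genetically defined yeast strain lacking normal DNA damage repair, and inhibition of growth is expressed relative to cultures given vehicle only.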

[11] = NCI Yeast Anticancer Drug Screen. Data for the wt1 strain (AID 149);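 also: 0% = growth of vehicle-treated wt1 cultures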; conditions: S. cerevisiae wt1 strain (SPY 50644) growth inhibition, stronger effect = higher value
Outline: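 The wt1 strain was treated with compounds, and growth was compared with vehicle-treated cultures to give inhibition.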

[12] = NCI Yeast Anticancer Drug Screen. Data for the rad50EPP+ strain (AID 151);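 also: 0% = growth of vehicle-treated control cultures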; conditions: S. cerevisiae rad50 mutant strain, stronger effect = higher value
Outline: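 Compounds were applied to the rad50EPP+ yeast strain, which bears a defined DNA repair alteration, and growth inhibition was determined relative to vehicle-treated cultures.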

[13] = NCI Yeast Anticancer Drug Screen. Data for the mgt1 strain (AID 153); conditions: S. cerevisiae mgt1 mutant growth inhibition, stronger effect = higher value
Outline: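 Strain: mgt1 yeast, one of a set carrying defined DNA damage repair or cell cycle control alterations. Compound-treated growth compared with vehicle.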

[14] = NCI Yeast Anticancer Drug Screen. Data for the rad50 strain (AID 155);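 also: 0% = growth of vehicle-only cultures of the same strain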; conditions: S. cerevisiae rad50 strain growth inhibition, stronger effect = higher value
Outline: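 Cells are treated with compound, grown, and their growth is then scored against vehicle-only cultures of the same repair-deficient yeast strain.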

[15] = NCI Yeast Anticancer Drug Screen. Data for the sgs1 strain (AID 173);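 also: 0% = growth of vehicle-only control cultures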; conditions: S. cerevisiae sgs1 mutant, stronger effect = higher value
Outline: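 Growth of a yeast strain bearing a defined genetic alteration is measured after compound treatment. Inhibition is expressed relative to vehicle-only controls.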

[16] = at 5.0 µM (retest, dose inferred, filed as 0.5)
[17] = at 50.0 µM (retest, dose inferred, filed as 5.0)

Measured: growth inhibition

OC(/C=C/c1ccccc1)(Cc1cc(-c2ccccc2)n[nH]1)c1ccccc1 (centres undefined)
active: [1]; [17] 97% | [1]; at 50.0 µM 99.1% | [3]; [17] 97% | [3]; at 50.0 µM 97.8% | [4]; [17] 94% | [4]; at 50.0 µM 98.3% | [5]; [17] 98% | [5]; at 50.0 µM 99.2% | [8]; [17] 97% | [8]; at 50.0 µM 98.7%
inactive: [1]; [16] 1% | [1]; at 11.0 µM 12% | [1]; at 33.0 µM 13% | [1]; at 100.0 µM 12% | [2]; at 1.2 µM 15% | [2]; at 3.7 µM 15% | [2]; at 11.0 µM 13% | [2]; at 33.0 µM 17% | [2]; at 100.0 µM 16% | [3]; [16] 17% | [4]; [16] -19% | [5]; at 1.2 µM 3% | [5]; at 3.7 µM 3% | [5]; [16] -10% | [5]; at 11.0 µM 2% | [5]; at 33.0 µM 7% | [5]; at 100.0 µM 6% | [6]; at 1.2 µM -11% | [6]; at 3.7 µM -8% | [6]; at 11.0 µM -15% | [6]; at 33.0 µM -8% | [6]; at 100.0 µM -14% | [7]; at 1.2 µM 10% | [7]; at 3.7 µM 12% | [7]; at 11.0 µM 12% | [7]; at 33.0 µM 13% | [7]; at 100.0 µM 14% | [8]; [16] 18% | [9]; at 1.2 µM 12% | [9]; at 3.7 µM 12% | [9]; at 11.0 µM 11% | [9]; at 33.0 µM 15% | [9]; at 100.0 µM 24%

CN(C)Cc1cc(N=Nc2ccc(Cl)cc2)ccc1OC(=O)c1ccccc1
inactive: [10]; at 1.2 µM 1% | [10]; at 3.7 µM 3% | [10]; at 11.0 µM 1% | [10]; at 33.0 µM 7% | [10]; at 100.0 µM 17% | [11]; at 1.2 µM 1% | [11]; at 3.7 µM 1% | [11]; at 11.0 µM 3% | [11]; at 33.0 µM 3% | [11]; at 100.0 µM -1% | [12]; at 1.2 µM 4% | [12]; at 3.7 µM 7% | [12]; at 11.0 µM 20% | [12]; at 33.0 µM 22% | [12]; at 100.0 µM 41% | [13]; at 1.2 µM 0% | [13]; at 3.7 µM 1% | [13]; at 11.0 µM 5% | [13]; at 33.0 µM 48% | [14]; at 1.2 µM 1% | [14]; at 3.7 µM 1% | [14]; [16] -10% | [14]; at 11.0 µM 1% | [14]; at 33.0 µM 5% | [14]; [17] 10% | [14]; at 100.0 µM 11% | [1]; at 1.2 µM -3% | [1]; at 3.7 µM 3% | [1]; [16] -2% | [1]; at 11.0 µM -2% | [1]; at 33.0 µM 3% | [1]; [17] 47% | [1]; at 100.0 µM 42% | [2]; at 1.2 µM -1% | [2]; at 3.7 µM -2% | [2]; at 11.0 µM 1% | [2]; at 33.0 µM 14% | [2]; at 100.0 µM 51% | [3]; [16] 38% | [3]; [17] 48% | [4]; [16] -20% | [4]; [17] 51% | [5]; at 1.2 µM -2% | [5]; at 3.7 µM -2% | [5]; [16] -15% | [5]; at 11.0 µM -4% | [5]; at 33.0 µM 5% | [5]; [17] 54% | [5]; at 100.0 µM 23% | [6]; at 1.2 µM 1% | [6]; at 3.7 µM 2% | [6]; at 11.0 µM 6% | [6]; at 33.0 µM 21% | [6]; at 100.0 µM 52% | [7]; at 1.2 µM 2% | [7]; at 3.7 µM 2% | [7]; at 11.0 µM 4% | [7]; at 33.0 µM 31% | [7]; at 100.0 µM 67% | [15]; at 1.2 µM 0% | [15]; at 3.7 µM 5% | [15]; at 11.0 µM 9% | [15]; at 33.0 µM 42% | [8]; [16] -9% | [8]; [17] 61% | [9]; at 1.2 µM 1% | [9]; at 3.7 µM 1% | [9]; at 11.0 µM -16% | [9]; at 33.0 µM 17% | [9]; at 100.0 µM 58%
active: [13]; at 100.0 µM 82% | [14]; at 50.0 µM 90.3% | [1]; at 50.0 µM 97.2% | [3]; at 50.0 µM 98.3% | [4]; at 50.0 µM 97% | [5]; at 50.0 µM 98.5% | [15]; at 100.0 µM 74% | [8]; at 50.0 µM 98.5%

CCCCCCC(O)CNCc1ccnc2ccc(OC)cc12 (centres undefined)
active: [14]; at 50.0 µM 76.8% | [3]; at 50.0 µM 83.5% | [4]; at 50.0 µM 72.2% | [5]; at 50.0 µM 83.7%
inactive: [10]; at 1.2 µM 5% | [10]; at 3.7 µM 12% | [10]; at 11.0 µM 22% | [10]; at 33.0 µM 35% | [10]; at 100.0 µM 52% | [11]; at 1.2 µM 2% | [11]; at 3.7 µM 9% | [11]; at 11.0 µM 4% | [11]; at 33.0 µM 8% | [11]; at 100.0 µM 18% | [12]; at 1.2 µM 1% | [12]; at 3.7 µM 2% | [12]; at 11.0 µM 4% | [12]; at 33.0 µM 0% | [12]; at 100.0 µM 2% | [13]; at 1.2 µM 1% | [13]; at 3.7 µM 4% | [13]; at 11.0 µM 17% | [13]; at 33.0 µM 38% | [13]; at 100.0 µM 51% | [14]; at 1.2 µM 5% | [14]; at 3.7 µM 13% | [14]; [16] 8% | [14]; at 11.0 µM 11% | [14]; at 33.0 µM 31% | [14]; [17] 51% | [14]; at 100.0 µM 54% | [1]; at 1.2 µM 4% | [1]; at 3.7 µM 13% | [1]; [16] 7% | [1]; at 11.0 µM 15% | [1]; at 33.0 µM 29% | [1]; [17] 43% | [1]; at 50.0 µM 53.4% | [1]; at 100.0 µM 46% | [2]; at 1.2 µM 13% | [2]; at 3.7 µM 32% | [2]; at 11.0 µM 33% | [2]; at 33.0 µM 33% | [2]; at 100.0 µM 49% | [3]; [16] 23% | [3]; [17] 61% | [4]; [16] 14% | [4]; [17] 43% | [5]; at 1.2 µM 1% | [5]; at 3.7 µM 8% | [5]; [16] 20% | [5]; at 11.0 µM 24% | [5]; at 33.0 µM 44% | [5]; [17] 63% | [5]; at 100.0 µM 63% | [6]; at 1.2 µM 4% | [6]; at 3.7 µM 8% | [6]; at 11.0 µM 9% | [6]; at 33.0 µM 14% | [6]; at 100.0 µM 28% | [7]; at 1.2 µM 5% | [7]; at 3.7 µM 9% | [7]; at 11.0 µM 15% | [7]; at 33.0 µM 18% | [7]; at 100.0 µM 35% | [15]; at 1.2 µM 6% | [15]; at 3.7 µM 12% | [15]; at 11.0 µM 18% | [15]; at 33.0 µM 29% | [15]; at 100.0 µM 56% | [8]; [16] 21% | [8]; [17] 61% | [8]; at 50.0 µM 52.2% | [9]; at 1.2 µM 7% | [9]; at 3.7 µM 12% | [9]; at 11.0 µM 8% | [9]; at 33.0 µM 19% | [9]; at 100.0 µM 30%
